Potency and affinity values are given separately. Activity calls are given as the source filed them.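 How the source made its calls, unless noted: active means a dose-response fit showing signal loss, with half-maximal concentration no higher than twice the top tested dose; inconclusive means flat fit between 30% and 70% signal loss, or poor fit; inactive means the rest.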
Test: inducers of Cryptococcus neoformans cell lysis, dose response, AK release luminescence, cherry-picks (AID 687000;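 active means fitted dose curve reaches 40% lysis signal rise at or below the highest valid concentration tested for that sample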;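 further: luminescent detection of adenylate kinase leaking from lysed yeast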)
Settings: C. neoformans lysis, adenylate kinase release luminescence, 4 h, 100% = twice the neutral-control signal; series mostly up to 15 µM
With Cc1cc(C)c(NC(=O)C2CCCN2CCO)c(C)c1 (configuration not stated) the outcome was “inactive”.
With CO[C@@H]1CC[C@@H]2CCOc3c(C#N)cccc3C(=O)N(C)C[C@H](c3ccccc3)CC(=O)N(C)C[C@@H]1O2 the outcome was “inactive”.
For NC(=O)CN(c1ccccc1)S(=O)(=O)c1ccc(F)cc1, the outcome was “inactive”.
With O=C(c1cc(Br)ccc1Cl)N1CCN(c2ccccn2)CC1 the outcome was “inactive”.
With CN1C(=O)c2cc(NS(C)(=O)=O)ccc2OC[C@@H]2O[C@@H](CC(=O)O)CC[C@H]21 the outcome was “inactive”.
In the case of COc1ccc(CN(C)C[C@@H]2Oc3ccc(NC(=O)C4CC4)cc3C(=O)N([C@H](C)CO)C[C@H]2C)cc1, the outcome was “inactive”.
With CC(C)NC(=O)Nc1ccc2c(c1)C(=O)N([C@@H](C)CO)C[C@H](C)[C@@H](CN(C)C(=O)CCC(F)(F)F)OCCCC[C@H](C)O2 the outcome was “inactive”.
In the case of COc1ccccc1NC(=O)N[C@@H]1CC[C@H](CCn2cc(-c3ccccc3OC)nn2)O[C@H]1CO, the outcome was “inactive”.

Test: HepG2 cell cytotoxicity, dose response, cytotoxicity control, cherry-picks, set 2 (AID 687002)
Settings: HepG2 viability, ATP luminescence (CellTiter-Glo), 48 h; series mostly up to 26 µM
With O=C([C@@H]1[C@@H](CO)[C@@H]2Cn3c(cccc3=O)[C@H]1N2Cc1cccc(Cl)c1)N1CCOCC1 the outcome was “inactive”.
For CC(=O)NC[C@H]1[C@@H](c2ccc(C3=CCCC3)cc2)[C@@H](CO)N1C(=O)NC(C)C, the outcome was “inactive”.
With CCC(C)(C(=O)NC1CCCC1)N(C(C)=O)c1ccc(C)cc1 (configuration not stated) the outcome was “inactive”.
For CC(C)NC(=O)N(C)C[C@@H]1OCCCC[C@@H](C)Oc2ccc(NC(=O)c3ccccc3)cc2C(=O)N([C@H](C)CO)C[C@H]1C, the outcome was “inactive”.
With Cc1noc(C)c1NC(=O)N(C)C[C@@H]1Oc2ccc(NC(=O)C3CC3)cc2CC(=O)N([C@H](C)CO)C[C@@H]1C the outcome was “inactive”.
In the case of CCCN(C)C[C@@H]1OCCCC[C@H](C)Oc2ccc(NS(=O)(=O)c3ccc(C)cc3)cc2C(=O)N([C@H](C)CO)C[C@@H]1C, the outcome was “inactive”.
With COCC(=O)Nc1ccc2c(c1)OC[C@@H](C)N(C(=O)Cc1cccnc1)C[C@H](C)[C@@H](OC)CN(C)C2=O the outcome was “inactive”.
With C[C@@H]1CCCCO[C@@H](CN(C)Cc2ccncc2)[C@@H](C)CN([C@@H](C)CO)C(=O)c2cc(NC(=O)c3ccncc3)ccc2O1 the outcome was “inactive”.
In the case of Cc1ccc(NC(=O)C2(C)CCCN2CC(C)C)cc1C (configuration not stated), the outcome was “inactive”.
In the case of COCCNC(=O)C[C@@H]1CC[C@H]2[C@@H](COC[C@H](O)CN2Cc2cccc(-c3ccncc3)c2)O1, the outcome was “inactive”.
For O=S(=O)(NC[C@@H]1[C@@H](c2ccccc2)[C@H](CO)N1CC1CC1)c1ccccc1, the outcome was “inactive”.
In the case of C[C@H]1CN([C@@H](C)CO)C(=O)Cc2cc(NS(=O)(=O)c3ccc(F)cc3)ccc2O[C@@H]1CN(C)S(=O)(=O)c1ccc(F)cc1, the outcome was “inactive”.
With C[C@H]1CCCCO[C@H](CN(C)S(=O)(=O)c2ccc(Cl)cc2)[C@@H](C)CN([C@@H](C)CO)C(=O)c2cc(NS(=O)(=O)c3cccs3)ccc2O1 the outcome was “inactive”.
In the case of CNC[C@@H]1Oc2cc(Br)ccc2S(=O)(=O)N([C@H](C)CO)C[C@H]1C, the outcome was “inactive”.
In the case of C[C@@H]1CN([C@@H](C)CO)C(=O)c2cc(-c3ccc(C#N)cc3)cnc2O[C@@H]1CN(C)C(=O)Nc1ccc(F)cc1, the outcome was “inactive”.
For CC(C)NC(=O)Nc1ccc2c(c1)C(=O)N([C@@H](C)CO)C[C@@H](C)[C@@H](CN(C)C(=O)c1ccncc1)OCCCC[C@@H](C)O2, the outcome was “inactive”.
For O=C(NC1CCCCC1)N[C@H]1C=C[C@@H](CC(=O)N2CCOCC2)O[C@H]1CO, the outcome was “inactive”.
For CC(C)NC(=O)N(C)C[C@H]1Oc2c(NC(=O)C3CCCCC3)cccc2C(=O)N([C@H](C)CO)C[C@H]1C, the outcome was “inactive”.
With O=C(NC[C@@H]1[C@H](c2ccccc2)[C@@H](CO)N1C(=O)Cc1cccnc1)C1CCC1 the outcome was “inactive”.
For CC(=O)N1[C@@H]2CN(S(=O)(=O)c3ccccc3F)c3ccccc3[C@@H]2[C@@H]1CO, the outcome was “inactive”.
For C[C@@H]1CN([C@@H](C)CO)C(=O)c2cc(NC(=O)C3CCCCC3)ccc2O[C@@H](C)CCCCO[C@@H]1CN(C)C(=O)NC1CCCCC1, the outcome was “inactive”.
With C[C@@H]1CN([C@@H](C)CO)C(=O)c2cc(NS(=O)(=O)c3cn(C)cn3)ccc2O[C@@H](C)CCCCO[C@H]1CN(C)C the outcome was “inactive”.
For COc1ccccc1-c1ccc2c(c1)O[C@@H](CN(C)C(=O)c1cccnc1)[C@H](C)CN([C@@H](C)CO)S2(=O)=O, the outcome was “inactive”.
In the case of CCC(C)(C(=O)Nc1ccccc1C)N(C(=O)CNC(C)=O)c1ccc(C)cc1 (configuration not stated), the outcome was “inactive”.
For C[C@H]1CN([C@@H](C)CO)C(=O)c2cc(-c3cncnc3)cnc2O[C@H]1CN(C)C(=O)c1ccccc1F, the outcome was “inactive”.
In the case of COCC(=O)N1C[C@H](C)[C@@H](OC)CN(C)C(=O)c2ccc(NS(C)(=O)=O)cc2OC[C@@H]1C, the outcome was “inactive”.
In the case of C[C@H](CO)N1C[C@H](C)[C@@H](CN(C)C(=O)Nc2cccc3ccccc23)Oc2c(cccc2N(C)C)C1=O, the outcome was “inactive”.
For Cc1ccc(S(=O)(=O)N(C)C[C@@H]2Oc3ncc(Br)cc3C(=O)N([C@@H](C)CO)C[C@H]2C)cc1, the outcome was “inactive”.
With CCCNC(=O)C[C@H]1C[C@H]2c3cc(NC(=O)Nc4ccc(OC)cc4)ccc3O[C@H]2[C@@H](CO)O1 the outcome was “inactive”.
For C[C@H]1CN([C@@H](C)CO)C(=O)Cc2cc(NS(=O)(=O)c3ccc(F)cc3)ccc2O[C@H]1CN(C)S(=O)(=O)c1ccc(F)cc1, the outcome was “inactive”.
For CC(C)NC(=O)N1CC[C@@H]2[C@@H](CO)N(C)c3ccc(-c4cccc(F)c4)cc3[C@@H]21, the outcome was “inactive”.
With Cc1cc(C)c(NC(=O)C2CCCN2CCO)c(C)c1 (configuration not stated) the outcome was “inactive”.
With CO[C@@H]1CC[C@@H]2CCOc3c(C#N)cccc3C(=O)N(C)C[C@H](c3ccccc3)CC(=O)N(C)C[C@@H]1O2 the outcome was “inactive”.
With NC(=O)CN(c1ccccc1)S(=O)(=O)c1ccc(F)cc1 the outcome was “inactive”.
For O=C(c1cc(Br)ccc1Cl)N1CCN(c2ccccn2)CC1, the outcome was “inactive”.
In the case of CN1C(=O)c2cc(NS(C)(=O)=O)ccc2OC[C@@H]2O[C@@H](CC(=O)O)CC[C@H]21, the outcome was “inactive”.
For COc1ccc(CN(C)C[C@@H]2Oc3ccc(NC(=O)C4CC4)cc3C(=O)N([C@H](C)CO)C[C@H]2C)cc1, the outcome was “inactive”.
With CC(C)NC(=O)Nc1ccc2c(c1)C(=O)N([C@@H](C)CO)C[C@H](C)[C@@H](CN(C)C(=O)CCC(F)(F)F)OCCCC[C@H](C)O2 the outcome was “inactive”.
For COc1ccccc1NC(=O)N[C@@H]1CC[C@H](CCn2cc(-c3ccccc3OC)nn2)O[C@H]1CO, the outcome was “inactive”.

From PubChem BioAssay
